Bfl-1 A1 inh: caspase 3/7 activation in MEF A1-2A-BIM cells, primary screen, A1 inhibitor project, cell-based, luminescence, HTS; Caspase-Glo 3/7 luminescence, 3 h; percent of clofoctol response, vehicle zero; caspase activation, % (no concentration beside the values); 330,000 compounds, 0.066% hits; AID 2462, 2010;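 active means over half of replicate activation scores above 10%, or exactly half above 10 with the replicate mean above 10; inconclusive means replicate mean below 10 yet half the replicates above 10; inactive means over half of replicates below 10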
Beta cell apopt: inhibitors of cytokine-induced beta cell apoptosis, primary screen, luminescence; protection from apoptosis, % (test concentration not listed); INS-1E cytokine-induced death, ATP luminescence, 48 h; percent of positive-control rescue, neutral wells zero; AID 435005, 2010; 300,000 compounds, 0.8% hits;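 active means Every replicate reaches about 75%, or at least half do and their mean reaches it too, limit read from the data; inconclusive means At least half of replicates reach the limit but their mean does not; inactive means Under half of replicates reach the limit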;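 further: higher means more ATP so stronger rescue from cytokine killing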
Mdm2 MdmX PPI: inhibitors of human Mdm2-MdmX association, primary screen, cell-based, luminescence, split luciferase, SaOS-2, uHTS; Protein Mdm4 (Homo sapiens) + E3 ubiquitin-protein ligase Mdm2 (Homo sapiens), …; SaOS-2 split-luciferase Mdm2/MdmX complementation; inhibition, % at 8 µM; 330,000 compounds, 3% hits; AID 485346, 2010;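 active means inhibition of at least 50% at 8 µM in the primary screen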
Target sequence (O15151 whole entry, looked up): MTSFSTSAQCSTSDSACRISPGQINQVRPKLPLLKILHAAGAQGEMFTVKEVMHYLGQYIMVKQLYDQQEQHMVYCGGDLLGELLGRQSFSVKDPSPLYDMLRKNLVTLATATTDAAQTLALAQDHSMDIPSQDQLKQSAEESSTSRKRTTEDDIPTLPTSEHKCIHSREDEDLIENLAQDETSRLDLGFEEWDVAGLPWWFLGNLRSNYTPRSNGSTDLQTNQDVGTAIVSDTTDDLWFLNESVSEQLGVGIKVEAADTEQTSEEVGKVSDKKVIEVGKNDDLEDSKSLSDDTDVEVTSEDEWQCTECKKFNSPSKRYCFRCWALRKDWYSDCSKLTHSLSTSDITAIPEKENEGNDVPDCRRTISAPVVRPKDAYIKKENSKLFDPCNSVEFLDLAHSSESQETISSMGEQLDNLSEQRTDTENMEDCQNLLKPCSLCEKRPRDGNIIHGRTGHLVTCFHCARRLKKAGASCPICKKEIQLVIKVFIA
Target sequence (Q00987 whole entry, looked up): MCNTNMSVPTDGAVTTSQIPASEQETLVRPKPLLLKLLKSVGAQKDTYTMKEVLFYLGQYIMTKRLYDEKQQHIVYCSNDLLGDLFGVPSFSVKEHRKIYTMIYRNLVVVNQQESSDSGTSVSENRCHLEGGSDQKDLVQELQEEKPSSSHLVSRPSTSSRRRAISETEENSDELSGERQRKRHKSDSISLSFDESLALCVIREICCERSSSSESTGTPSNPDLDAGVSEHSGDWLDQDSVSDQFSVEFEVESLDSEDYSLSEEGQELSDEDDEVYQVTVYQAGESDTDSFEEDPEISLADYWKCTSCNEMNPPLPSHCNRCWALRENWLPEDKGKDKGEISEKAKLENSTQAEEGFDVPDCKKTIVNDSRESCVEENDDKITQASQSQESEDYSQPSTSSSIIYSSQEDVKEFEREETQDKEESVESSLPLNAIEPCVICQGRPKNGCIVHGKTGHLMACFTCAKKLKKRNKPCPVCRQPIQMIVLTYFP
CSC inhib: cancer stem cell viability inhibitors, primary screen, luminescence; cancer stem cell-like cells viability; inhibition, % at 7.5 µM; 300,000 compounds, 1.1% hits; AID 2717, 2010; in the data active means inhibition above about 75%; inconclusive means no clear call, values can overlap the other calls; tested in HMLE shEcad cells
aSyn 5UTR inh: MLPCN primary screen, SNCA 5' untranslated region | alpha-synuclein 5'UTR reporter, inhibitor activity | inhibition, % (tested at 7.5 µM) | 300,000 compounds, 0.82% hits | AID 1813, 2009; in the data active means inhibition above about 60%; inconclusive means no clear call, values can overlap the other calls;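 further: H4 neuroglioblastoma cells stably carrying SNCA 5'UTR luciferase fusion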
Mdm2 MdmX conf: Mdm2-MdmX complex disruptors, retested hits, confirmation, luminescence, single concentration | shares compounds with Mdm2 MdmX PPI | Mdm2-MdmX binding, luminescent assay | inhibition, % at 8 µM | 10,000 compounds, 55% hits | AID 489028, 2010; in the data active means inhibition above about 40%
Full FLuc ctr: full-length luciferase signal inhibition, confirmation, counter-screen for Mdm2/MdmX interaction inhibitor project, cell-based, single concentration, SaOS-2; shares compounds with Mdm2 MdmX PPI; SaOS-2 full-length luciferase counterscreen, luminescence; inhibition, % at 8 µM; 6,200 compounds, 77% hits; AID 504607, 2011;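 active means mean inhibition at 8 µM reaching about 37%, which flags the compound as non-specific, limit read from the data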;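 further: p53-null SaOS-2 cells with luciferase driven by a doxycycline-inducible promoter; compound on cells about two nights before reading with doxycycline added after day one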
A number is an active result; 0 = inactive; ? = inconclusive; - = not tested or not shown. A selection: hits, their analogues and other compounds. The true share with any hit is near 4.1%.

SMILES	Bfl-1 A1 inh	Beta cell apopt	Mdm2 MdmX PPI	CSC inhib	aSyn 5UTR inh	Mdm2 MdmX conf	Full FLuc ctr
CC(C)CC(=O)NC(c1cccs1)c1ccc2cccnc2c1O (stereo not given)	0	109.8	71.5	101.8	74.0	84.7	0
COC(=O)c1ccc(C)c(NS(=O)(=O)c2ccc3c(c2)OCCO3)c1	0	0	63.5	0	93.5	60.5	78.1
O=C(COc1ccc(Br)cc1)Nc1ccc(N2CCOCC2)cc1N1CCOCC1	0	0	82	-	-	0	-
CCOc1ccccc1NC1=C(Cl)C(=O)N(Cc2ccccc2)C1=O	0	0	0	0	0	-	-
CCN(CC)S(=O)(=O)c1ccc(S(=O)(=O)N2CCC(C(=O)NC3CCN(Cc4ccccc4)CC3)CC2)cc1	0	0	69.9	0	0	0	-
CCn1c2ccccc2c2cc(NS(=O)(=O)c3ccccc3C)ccc21	0	0	63	0	0	47	67
O=[N+]([O-])c1cccc(/C=N/NC2=NCCCCC2)c1	0	0	0	0	0	-	-
CC(C)(O)C#Cc1ccc(C(=O)NCc2ccccc2F)cc1	0	0	0	0	0	-	-
CCNc1nc(NCC)n2c(SCC(=O)Nc3cccc(Cl)c3)nnc2n1	0	0	0	0	0	-	-
CCc1ccc(N=c2c([N+](=O)[O-])nn(-c3ccc4c(c3)OCCO4)n2O)cc1	0	0	0	-	0	-	-
O=C(CC(c1ccccc1)c1ccccc1)Nc1ccc(Cl)cn1	0	0	59	0	0	53	61
C/C(=N\NC(=O)c1cc(O)cc(O)c1)c1ccc(NC(=O)Cc2ccccc2)cc1	0	0	0	0	0	-	-
CCOC(=O)C1=Nc2ccccc2C1=[N+]=[N-]	0	107	51	0	0	0	-
COc1ccc(/C=N/NC(=O)c2ccc3ccccc3c2)cc1OS(=O)(=O)c1ccc(NC(C)=O)cc1	0	-	68	-	0	55	58
CCc1noc(C)c1C(=O)N1CCN(S(=O)(=O)c2c(C)c(C)cc(C)c2C)CC1	0	0	0	0	0	-	-
Cc1cc(C)c2nc(SCC(=O)Nc3ccccc3N3CCOCC3)c(C#N)cc2c1	0	0	0	0	0	-	-
Nc1nsc2ccccc12	0	0	61	0	0	0	-
CC(=O)c1c(C)[nH]c(C(=O)Nc2cccc(S(=O)(=O)N(C)C)c2)c1C	0	-	0	0	0	-	-
Cc1cccc(CS(=O)(=O)c2ncc(Cl)c(C(=O)Nc3c(C)cccc3C)n2)c1	-	-	94.0	-	0	85.7	50.9
CCCSc1ccc(-c2nn(-c3ccccc3)cc2/C=C(/C#N)C(=O)N2CCOCC2)cc1	0	0	0	0	0	-	-
CN1CCN(C(=O)CCCN2C(=O)/C(=C/c3ccc(Cl)cc3)SC2=S)CC1	0	0	52.2	-	-	0	-
CN1CCN(CC(O)Cn2c3ccccc3c3ccccc32)CC1 (stereo not given)	0	0	0	0	0	-	-
Cc1c(CCC(=O)N2CCC(C(=O)NCCCCCC(=O)O)CC2)c(=O)oc2cc3oc4c(c3cc12)CCCC4	0	0	0	0	0	-	-
O=C(Nc1cccc(F)c1)C1CCCN1C(=O)OCc1ccccc1 (stereo not given)	0	0	0	0	0	-	-
O=S(=O)(CCSc1nc2ccccc2s1)c1nc2ccccc2s1	0	0	99	0	0	83	55
SMILES	Bfl-1 A1 inh	Beta cell apopt	Mdm2 MdmX PPI	CSC inhib	aSyn 5UTR inh	Mdm2 MdmX conf	Full FLuc ctr
Nc1ncnc2c1ncn2[C@H]1C[C@H](O)[C@@H](CO)O1	0	0	0	0	-	-	-
CCCSC1=C(C#N)C(c2ccc(OC)cc2)C2=C(CC(C)(C)CC2=O)N1 (stereo not given)	0	0	0	0	0	-	-
COc1ccccc1-c1cc(C(F)(F)F)nc(S(=O)(=O)CCCC(=O)NC(C)C)n1	8.5	0	100.5	0	0	96.5	0
Nc1nc(N)nc(-c2cc([N+](=O)[O-])ccc2O)n1	0	0	77	0	-	63	82
COCCn1c(SCC(=O)NC(C)c2ccc(F)cc2)nc2ccccc21 (stereo not given)	0	0	0	0	0	-	-
O=[N+]([O-])c1ccc(S(=O)(=O)CC(CN2CCCCC2)N2CCCCC2)cc1 (stereo not given)	0	0	100	78	0	94	51
O=C1/C(=C\c2cccc(O)c2O)SC(=S)N1Cc1ccccc1	0	0	72	86	0	57	0
COc1cc(Br)cc(/C=C/c2ccc3cccc(O)c3n2)c1O	0	0	80.9	91.7	0	68.2	51.0
Cc1ccc(C)c(NC(=O)Cn2nnc(-c3ccc(N4CCOCC4)cc3)n2)c1	0	0	83	0	0	0	83
O=C(CSc1n[nH]c(=O)n1-c1ccccc1)N1CCOCC1	0	0	0	0	0	-	-
CC(C)(C)NC(=O)C(c1ccc(F)cc1)N(C(=O)CCC(=O)Nc1ccccn1)C1CCCC1 (stereo not given)	0	0	0	0	0	-	-
Cc1ccc(N=c2c([N+](=O)[O-])nn(-c3ccc4c(c3)OCCO4)n2O)cc1F	0	0	79.6	0	0	94.8	0
O=C1C(Cl)=C(Nc2cccc(O)c2)C(=O)N1Cc1ccccc1	0	0	52.2	0	0	0	-
CCCCNC(=O)[C@@H]1CC=C[C@@H]2CCN(Cc3ccc(Cl)c(Cl)c3)C(=O)[C@@H]21	0	0	0	0	0	-	-
O=C(OCc1cc(=O)n2ccsc2n1)c1ccc(OC(F)F)cc1	-	-	0	-	-	-	-
COc1cccc(CCN2CCC(CNS(=O)(=O)c3cc(-c4cc(C)no4)ccc3C)CC2)c1	0	0	55	0	0	50	67
Cc1cccc(OCC(=O)Nc2cccc(-c3nnc(-c4ccccc4)o3)c2)c1C	0	0	0	0	0	-	-
N#CC(C(=O)Nc1ccc(Cl)c(Cl)c1)=C1Nc2ccccc2N1	0	0	59	0	0	0	37
CCCCC(=O)NC(c1ccccc1OC)c1ccc2cccnc2c1O (stereo not given)	0	96.3	86.6	137.7	101.2	82.8	51.9
CCSc1nc2ccccc2n1C(=O)/C=C\c1ccc(OC)c(OC)c1	0	0	100	0	0	100	52
COc1ccc(-c2cc(C(F)(F)F)n3ncc(C(=O)NCC4CCCO4)c3n2)cc1OC (stereo not given)	0	0	57	0	0	0	-
